From PubChem BioAssay AID540276 (National Center for Advancing Translational Sciences (NCATS), 2011) come the findings set out here.

Each structure is given as a SMILES string. Where “and” joins values, the source holds several entries; their conditions need not be identical. Identical values can stand only once. The campaign covered roughly 300,000 compounds. About 5,400 (1.8%) were called active. Entries that show only a call come without a potency. Inconclusive results (about 28%) are left out. Calls come from the whole dose curve; tested in HEK293 cells. Only a selection was taken, and actives are over-represented in it overall. Some compounds were tested as several samples or in several runs, with calls that do not always agree.
Potency is the fitted concentration of half-maximal effect.

The experiment can be described thus: qHTS for inhibitors of binding or entry into cells for Marburg Virus. As to conditions: Marburg virus pseudotyped entry inhibition, cell reporter; series mostly up to 37.8 µM. In general terms: qHTS replaces the single test concentration by a dilution series.
As for `Cc1ccc(OCc2cc(C(=O)N(C)CCn3ccnc3C)no2)cc1C`, the Potency entry is “inactive”. Take `CC12CCC(=O)N1C(C(=O)NCCN1C(=O)S/C(=C\c3ccccc3F)C1=O)CS2` (stereo not given): the Potency result is “inactive”.

For the compound `CN1CCN(c2ccc([N+](=O)[O-])c(Sc3nc4ccccc4[nH]3)c2)CC1`, the Potency entry was “inactive”. As for `COc1ccccc1S(=O)(=O)c1c(C)cc(C)[nH]c1=O`, the Potency entry was “inactive”. On to `COC(=O)c1ccc(COc2ccc(/C=N/NC(=O)C(=O)Nc3ccc(OC)cc3)cc2OC)o1`, for which the Potency result is “inactive”. Consider `COc1cccc2sc(N(CCCN(C)C)C(=O)C(c3ccccc3)c3ccccc3)nc12`, for which the Potency is 10 µM (active). Turning to `O=C1C2C3C=CC(C3)C2C(=O)N1c1ncc([N+](=O)[O-])s1` (stereo not given), the Potency result is “inactive”.

As for `COc1ccccc1C1C2=C(COC2=O)Nc2cc3c(cc21)OCO3` (stereo not given), the Potency result is “inactive”.

Regarding `Cn1c2ccccc2c2c(C(=O)N3CCN(c4ccc(F)cc4)CC3)cn(C3CCCC3)c(=O)c21`, the Potency result was “inactive and 17.8 µM (active)”.

`COCCn1nnnc1C(c1cc2ccc(OC)cc2[nH]c1=O)N1CCc2ccccc2C1` (stereo not given): the Potency entry was “inactive”. As for `CCOC(=O)c1ccc(NC(=O)CS(=O)(=O)c2cn(CC)c3ccccc23)cc1`, the Potency was 8.2 µM (active). The entry for `CC(C)Cn1cnc2c1c(=O)n(CC(=O)NN)c(=O)n2Cc1ccccc1` is “inactive”; for `CC1(C(=O)NNC(=S)NCC2CCCO2)CC1(Cl)Cl` (stereo not given) it is “inactive”; for `Cc1nn(-c2ccccc2)c(C)c1NC(=O)COC(=O)Cc1ccccc1` it is “inactive”. The entry for `COc1ccc(/C=C/c2noc(-c3ccccc3O)n2)cc1OC` is “inactive”.

Regarding `CCOC(=O)C1CCCN(C(=O)C2CCN(S(=O)(=O)c3ccc(Cl)c(C(F)(F)F)c3)CC2)C1` (stereo not given), the Potency result is “inactive”.

In the case of `O=C(CSC(=S)N1CCOCC1)c1ccccc1`, the Potency was 7.31 µM (active). On to `Cc1ccc(N2CC(C(=O)N3CCC4(CC3)CC(=O)c3ccccc3O4)CC2=O)cc1C` (stereo not given), for which the Potency result is “inactive”. As for `O=C(O)c1ccc(Cn2cnc3c(=S)nc[nH]c32)cc1`, the Potency entry is “inactive”. For `Oc1ccc(N2CCN(C(=S)NCc3ccccc3)CC2)cc1`, the Potency was 3.16 µM (active).

Turning to `CC(=NNC(=O)c1ccc2nc[nH]c2c1)c1ccc(Br)cc1`, the Potency entry is “inactive”. Then `CCOc1ccc(CCNC(=O)Cn2nc(CC)n3c(cc4sc(CC)cc43)c2=O)cc1OCC`, with “inactive”; and `COc1ccccc1C(=O)N(C1=NC(C)CS1)c1ccc(Cl)cc1` (stereo not given), with “inactive”; and `CC1(C)C(C=C(Cl)Cl)C1C(=O)N(Cc1ccc(Cl)cc1)C1CCS(=O)(=O)C1` (stereo not given), with 12.6 µM (active).

With `CCOc1cc(C=NNC(=O)CCCC(=O)NN=Cc2ccc(O)c(OCC)c2)ccc1O`, the Potency entry was “inactive”.

Take `COCCn1c(C)cc(C2=NNC(=Nc3ccc(F)cc3)SC2)c1C`: the Potency result is “inactive”. Regarding `COCCC(=O)N1CCC(Oc2ccc(C(=O)NCc3ccon3)cc2)CC1`, the Potency result was “inactive”. The entry for `Cc1ccc(OCC(=O)N/N=C/c2ccncc2)cc1` is “inactive”. In the case of `O=C(c1cccc(F)c1)N1CCN(c2ccc([N+](=O)[O-])c(N3CCCCC3)c2)CC1`, the Potency entry was “inactive”. Consider `COc1ccc(CCNC(=O)C(=O)NCC2OCCN2S(=O)(=O)c2cccs2)cc1OC` (stereo not given), for which the Potency result is “inactive”. On to `CN(Cc1ccccc1)C(=O)COC(=O)/C=C/c1ccc2c(c1)OCO2`, for which the Potency result was “inactive”. On to `Cc1ccc(C(=O)Nc2ccc(NC(=O)c3cccs3)cc2)c(C)c1`, for which the Potency result was “inactive”. The entry for `CCc1ccc(CNC(=O)c2cc3c(=O)n(CC)c4ccccc4c3s2)cc1` is “inactive”; for `N#Cc1cc([N+](=O)[O-])ccc1NC(=O)COC(=O)c1cnccn1` it is “inactive”; for `CC(=O)Oc1ccccc1[C@@H]1OC(=O)c2ccccc2N1C(C)=O` it is “inactive”. Consider `O=C(c1ccc(Cl)cc1)N1N=C(c2ccccn2)CC1(O)C(F)(F)F` (stereo not given), for which the Potency was 7.94 µM (active). Then `C=CCOc1ccc(C(=O)Nc2ccccc2C(=O)N2CCCC2)cc1`, with “inactive”; and `CCCC(CNC(=O)COC(=O)C1=NNC(=O)CC1)c1ccc(Cl)cc1Cl` (stereo not given), with “inactive”.

`Cc1cc(C(=O)Nc2ccccc2N2CCOCC2)c2ccccc2n1`: the Potency result is “inactive”. For the compound `CSc1ccc(S(=O)(=O)N2CCC(C(=O)NCc3ccncc3)CC2)cc1`, the Potency entry is “inactive”. Then `CC(C)Cc1nc(N2CCOCC2)c(C#N)c2c1CCC2`, with “inactive”. As to `CN(C)c1ccc(CNC23CN4CN(CN(C4)C2)C3)cc1`, the Potency result was “inactive”. On to `COc1ccc(C(=O)OCC(=O)N2CC(=O)Nc3ccccc32)cc1Br`, for which the Potency entry was “inactive”. Then `O=C(COC(=O)c1ccccc1)Nc1ccc(Cl)cc1C(=O)c1ccccc1`, with “inactive”; and `COc1cccc(CNS(=O)(=O)c2ccc3c(c2)CC(C)N3C(C)=O)c1` (stereo not given), with “inactive”. Take `O=C(CCNS(=O)(=O)c1ccccc1)Nc1ccc(Cl)cc1C(=O)c1ccccc1`: the Potency was 8.91 µM (active). For `CCN(CCCNC(=O)CSc1cc(=O)n(C)c2cc(Cl)ccc12)Cc1ccccc1`, the Potency was 11.2 µM (active). The entry for `Cc1cccc(N=C2NN=C(c3c[nH]c4ccccc34)CS2)c1` is “inactive”; for `O=C(Nc1cnn(Cc2ccc(Cl)cc2)c1)C1CCCC1` it is “inactive”; for `CSCCC(NC(=O)c1ccccc1)C(=O)N1CCN(Cc2ccc(Cl)cc2)CC1` (stereo not given) it is 11.2 µM (active).

Take `COc1ccc(CN2CCN(C(=O)CCC(=O)Nc3nnc(C(C)C)s3)CC2)cc1F`: the Potency entry was “inactive”.

As to `CC(OC(=O)c1ccc(-n2cnnn2)cc1)C(=O)NCc1ccccc1` (stereo not given), the Potency entry is “inactive”. Take `CC(=O)c1c(O)c(C)c(O)c(Cc2c(O)c3c(c(C(=O)/C=C/c4ccccc4)c2O)OC(C)(C)C=C3)c1O`: the Potency entry was “inactive and 3.16 µM (active)”. In the case of `Cc1ccccc1NC(=O)Cc1nnc(SCC(=O)N2CCN(c3ccccc3)CC2)n1C`, the Potency result is “inactive”. For the compound `Cc1noc(/C=C/N(C)C)c1S(=O)(=O)N1CCCC(C(=O)Nc2cccc(F)c2)C1` (stereo not given), the Potency entry is “inactive”. In the case of `O=C(CN1CCN(c2ccccc2)CC1)Nc1ccc(F)cc1`, the Potency entry is “inactive”.

Turning to `COC(=O)C(C)Sc1nc2c(c(=O)n(C)c(=O)n2C)n1Cc1cccc(C)c1` (stereo not given), the Potency result was “inactive”. The figure for `O=C1NC(Nc2nc3ccccc3s2)(C(F)(F)F)C(=O)N1C1CCCCC1` (stereo not given) is 6.51 µM (active); for `CC1CN(Cc2ccco2)C(=S)N(c2ccccc2)C1=O` (stereo not given) it is “inactive”; for `C#CC(C)(CC)NC(=O)Cn1nnc(-c2ccc(OCc3c(F)cccc3Cl)cc2)n1` (stereo not given) it is “inactive”. The entry for `N[C@@H](Cc1ccccc1)C(=O)N1CCC(C(=O)NCC(=O)Nc2ccc(F)cc2)CC1` is “inactive”; for `Cc1ccc(NC(=O)NC(C)c2c(-n3cccc3)sc(C)c2C)c(C)c1` (stereo not given) it is 11.2 µM (active); for `Cc1cccc2[nH]c(CN(C)C(=O)C3CCC(=O)N(CCc4ccccc4)C3)nc12` (stereo not given) it is “inactive”. `CSc1nc2ccc(C)cc2c(=O)n1-c1cccnc1`: the Potency entry is “inactive”. The entry for `O=C(c1ccccc1Oc1ccccc1)N1CCN(c2ccc(F)cc2)CC1` is “inactive”. Turning to `O=C(c1ccc(S(=O)(=O)N2CCCC2)cc1)N1CCN(c2ccccc2F)CC1`, the Potency result was “inactive”.

Regarding `O=C(Cc1ccc(S(=O)(=O)N2CCOCC2)s1)NCCOc1ccccc1F`, the Potency result is “inactive”. As for `O=C(Nc1cccc(NC(=O)c2ccc(Br)cc2)c1)c1ccccc1`, the Potency result was “inactive”. Take `CC(C)CCNc1nc(N2CCCC2)c2c(c1C#N)CCN(C)C2`: the Potency was 7.3 µM (active). Take `Cc1ccc2[nH]cc(CCCN3C(=O)c4ccccc4C3=O)c2c1`: the Potency is 16.4 µM (active). For the compound `COc1ccc(OC[C@H]2CN3[C@@H](CC[C@@H](C)[C@@H]3c3ccc(Br)cc3)C(=O)O2)cc1`, the Potency result is “inactive”. Turning to `CCCCc1nc2cc(C(=O)N3CCCCC3CCO)ccc2o1` (stereo not given), the Potency entry is “inactive”.

For `CCOC(=O)c1ccc(NC(=O)c2cccnc2)cc1`, the Potency result is “inactive”. With `Cc1cccc(CN2CCC(n3nccc3NC(=O)c3ccccc3C)CC2)n1`, the Potency entry is “inactive”.

As to `O=c1oc2ccccc2c(=O)c2ccccc12`, the Potency result was “inactive”.

Take `O=C(Nc1cccc(S(=O)(=O)N2CCOCC2)c1)C12CC3CC(CC(C3)C1)C2`: the Potency entry was “inactive”. Consider `CCOC(=O)c1ccc(NC(=O)CSc2ncccn2)cc1`, for which the Potency result was “inactive”. Then `c1ccc(CCc2ccccn2)cc1`, with “inactive”.

With `Cc1ccsc1C(=O)NNC(=O)COc1ccc(Br)cc1`, the Potency entry was “inactive”. `CCOc1ccc(NC(=O)CN(C)C(=O)c2cccc(S(=O)(=O)N3CCCC3)c2)cc1OCC`: the Potency entry is “inactive”.

As to `COc1ccc(C(=O)NC2CCCc3c2cnn3-c2cccc(C)c2C)c(OC)n1` (stereo not given), the Potency is 0.708 µM (active).

Regarding `COc1ccc(OC)c(NC(=O)COC(=O)Cc2ccsc2)c1`, the Potency result is “inactive”.

On to `COc1ccc(C(=O)Nc2ccccc2C(=O)N/N=C/c2ccccc2OC)cc1`, for which the Potency entry was “inactive”. Then `CC(C)(C)c1ccc(Cn2nnc3c(=O)[nH]c(C4CCCN(C(=O)c5ccco5)C4)nc32)cc1` (stereo not given), with 10 µM (active); and `Cc1ccc(CSCC(=O)N(C)CC(=O)Nc2cccc(F)c2)cc1`, with “inactive”; and `Cc1cc(S(=O)(=O)Nc2ccc(C(=O)NCC(c3ccco3)N3CCCC3)cc2)ccc1F` (stereo not given), with “inactive”. For the compound `Nc1ncnc2c1cnn2C1CC(O)C(CO)O1` (stereo not given), the Potency result is “inactive”. For `CC(C)(C)NCC(O)COc1cccc2[nH]c(=O)[nH]c12` (stereo not given), the Potency result is “inactive”. Turning to `Cc1cc(N2CCN(c3ccccc3)CC2)nc(N2CCOCC2)n1`, the Potency entry was “inactive”. Then `COc1cc(/C=N/Nc2nc3ccccc3s2)ccc1O`, with 10 µM (active); and `O=C(c1cc2cc(Br)cc(Br)c2oc1=O)N1CCOCC1`, with “inactive”. Regarding `Cc1ccc(-c2nn(-c3ccc(F)cc3)cc2C(=O)NCC(c2cccs2)N2CCOCC2)cc1` (stereo not given), the Potency result is “inactive”. For `O=C(/C=C/c1ccc(F)cc1)NCCNC(=O)/C=C/c1ccc(F)cc1`, the Potency result was “inactive”. On to `CC(Nc1ccc([N+](=O)[O-])cc1[N+](=O)[O-])c1ccccc1` (stereo not given), for which the Potency result was “inactive”. Turning to `CCOC(=O)CC1=C(C(=O)OCC)[C@H](c2cc(OC)c(OC)cc2OC)C(C#N)=C(N)O1`, the Potency result is “inactive”. The figure for `Cc1oc2ccc(O)c(CN3CCCCC3)c2c1C(=O)Nc1cccc(C(F)(F)F)c1` is 10 µM (active); for `CCN(CCCNC(=O)CSc1cc(=O)n(C)c2cc(Cl)ccc12)c1cccc(C)c1` it is “inactive”. `CCCCNC1(C#N)CCN(Cc2ccccc2)CC1`: the Potency result was “inactive”. For `CCN(Cc1ccccc1)C(=O)Cc1ccc(OC)c(S(=O)(=O)N2CCOCC2)c1`, the Potency result was “inactive”. In the case of `CCCOC(=O)CSC1=C(C#N)[C@H](c2ccccc2OCC)[C@H](C#N)C(=O)N1`, the Potency entry was “inactive”. As for `COc1ccc2[nH]c(=O)c(CN(Cc3cccnc3)S(=O)(=O)c3ccccc3F)cc2c1`, the Potency is 2.82 µM (active). On to `CCOC(=O)Cc1[nH]nc2c1[C@H](c1cc(OC)ccc1OC)C(C#N)=C(N)O2`, for which the Potency entry was “inactive”. `CC(C)CC1C(=O)N(Cc2cn(Cc3ccco3)nn2)CCS(=O)(=O)N1Cc1ccc(-c2ccc(Cl)c(Cl)c2)cc1` (stereo not given): the Potency was 25 µM (active).

Turning to `CC(=O)C1=C(C)NC(=O)NC1c1ccc2c(c1)OCO2` (stereo not given), the Potency result was “inactive”. For `Cc1nn(-c2ccc(F)cc2)c(Cl)c1/C=C(/CCC(=O)O)c1nc2ccccc2s1`, the Potency entry was “inactive”.
